The supplement of paper PMC12645437, “Orthogonal IMiD-Degron Pairs Induce Selective Protein Degradation in Cells” (ACS Chemical Biology, 2025)
In all, about 8,300 sequences were measured (“log2 fold change of degron read counts, EGFP-low vs EGFP+ sorted cells (limma voom), compound-induced degradation”: median about -1.1, highest 2% from about 3.2 on). This excerpt belongs to a sample that is enriched for the highest values.

T1: CRBN, Q96SW2
T1 chain: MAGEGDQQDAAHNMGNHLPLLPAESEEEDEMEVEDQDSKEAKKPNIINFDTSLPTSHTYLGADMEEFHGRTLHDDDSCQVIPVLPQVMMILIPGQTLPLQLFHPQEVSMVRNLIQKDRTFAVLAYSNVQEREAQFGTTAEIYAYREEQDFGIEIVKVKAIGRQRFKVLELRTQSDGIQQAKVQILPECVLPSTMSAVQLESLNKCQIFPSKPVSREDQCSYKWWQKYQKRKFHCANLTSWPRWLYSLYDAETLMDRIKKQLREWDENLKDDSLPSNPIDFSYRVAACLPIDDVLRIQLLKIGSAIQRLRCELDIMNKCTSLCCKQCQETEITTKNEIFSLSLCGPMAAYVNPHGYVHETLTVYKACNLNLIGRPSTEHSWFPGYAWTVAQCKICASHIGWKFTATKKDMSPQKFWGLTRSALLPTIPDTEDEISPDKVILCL


Target: T1, CRBN, Q96SW2
Assay: log2 fold change of degron read counts, EGFP-low vs EGFP+ sorted cells (limma voom), compound-induced degradation; higher = more compound-induced degradation of the degron-EGFP fusion; degrons are variants of IKZF1/3 zinc finger 2; compound dose not given here
Conditions: Jurkat, 18 h
Description: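 Pooled library of 8380 IKZF3 ZF2 degron mutants (positions 146-167 varied within the IKZF3 130-189 degron; only the varied core is printed, flanks not printed) fused to EGFP with IRES-mCherry, lentivirally expressed in Jurkat cells. mCherry+ cells were treated with one IMiD compound for 18 h (dose not stated) and FACS-sorted into EGFP-low and EGFP+ populations. Degron sequences were counted by NGS, and log2FC (EGFP-low vs EGFP+) was estimated by limma voom over 3 biological replicates.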

[1] = compound: compound 19 (5-tert-butyl-thalidomide)
[2] = compound: compound 22 (5-morpholino-thalidomide)
[3] = compound: compound 33 (diphenyl IMiD analogue)
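Further: pooled lentiviral library of zinc finger degron-EGFP fusions in mCherry-positive Jurkat cells, FACS-sorted after compound exposure, with degron abundance counted by next-generation sequencing.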

Sequence | log2 fold change of degron read counts [1] | log2 fold change of degron read counts [2] | log2 fold change of degron read counts [3] | log2 fold change of degron read counts (compound: thalidomide)
FDCEVCGAYFTQKGNLLRHIKL [46F_47D_49E_50V_52G_53A_54Y_55F_67L_, Q9UKT9] | -0.638 | -1.5 | -0.115 | -0.462
LVCNQCGFTCTQKGNLLRHIKL [46L_47V_49N_50Q_52G_53F_54T_55C_67L_, Q9UKT9] | -2.33 | -3.26 | -0.847 | -1.21
FLCNQCGHSFTQKGNLLRHIKL [46F_47L_49N_50Q_52G_53H_54S_55F_67L_, Q9UKT9] | -2.63 | -2.99 | -3.12 | -2.74
FACEICGRIFTQKGNLLRHIKL [46F_47A_49E_50I_52G_53R_54I_55F_67L_, Q9UKT9] | 0.366 | -1.59 | -1.49 | -1.01
FVCDICGANFTQKGNLLRHIKL [46F_47V_49D_50I_52G_53A_54N_55F_67L_, Q9UKT9] | -0.564 | 1.47 | 0.815 | 1.12
FKCPICGRQFTQKGNLLRHIKL [46F_47K_49P_50I_52G_53R_54Q_55F_67L_, Q9UKT9] | -2.24 | -2.58 | -2.12 | -0.821
LCCPICGFSCTQKGNLLRHIKL [46L_47C_49P_50I_52G_53F_54S_55C_67L_, Q9UKT9] | 2.83 | 3.15 | 3 | 3.11
LNCPICGFSCTQKGNLLRHIKL [46L_47N_49P_50I_52G_53F_54S_55C_67L_, Q9UKT9] | 2.9 | 2.01 | 1.38 | 2
LFCPICGFECTQKGNLLRHIKL [46L_47F_49P_50I_52G_53F_54E_55C_67L_, Q9UKT9] | 2.8 | 2.89 | 1.47 | 0.989
LVCPICGFSCTQKGNLLRHIKL [46L_47V_49P_50I_52G_53F_54S_55C_67L_, Q9UKT9] | 2.25 | 3.63 | 2.38 | 3.59
LFCPICGFSCTQKGNLLRHIKL [46L_47F_49P_50I_52G_53F_54S_55C_67L_, Q9UKT9] | 3.55 | 3.56 | 2.79 | 2.78
LRCPICGFSCTQKGNLLRHIKL [46L_47R_49P_50I_52G_53F_54S_55C_67L_, Q9UKT9] | 2.24 | 1.9 | 2.44 | 2.71
FQCEICGRNFTQKGNLLRHIKL [46F_47Q_49E_50I_52G_53R_54N_55F_67L_, Q9UKT9] | -2.38 | -2.7 | -0.772 | 0.915
FACPQCGAHFTQKGNLLRHIKL [46F_47A_49P_50Q_52G_53A_54H_55F_67L_, Q9UKT9] | 0.167 | -2 | -1.13 | -1.72
FRCPQCGAYFTQKGNLLRHIKL [46F_47R_49P_50Q_52G_53A_54Y_55F_67L_, Q9UKT9] | -1.85 | -1.73 | -0.273 | -0.427
FVCNICGAPFTQKGNLLRHIKL [46F_47V_49N_50I_52G_53A_54P_55F_67L_, Q9UKT9] | 1.87 | 3.32 | 2.44 | 3.33
FTCNICGAPFTQKGNLLRHIKL [46F_47T_49N_50I_52G_53A_54P_55F_67L_, Q9UKT9] | 2.03 | 3.03 | 2.21 | 2.73
FVCNQCGAPFTQKGNLLRHIKL [46F_47V_49N_50Q_52G_53A_54P_55F_67L_, Q9UKT9] | -1.48 | 0.603 | -0.000403 | 0.468
FYCNICGAPFTQKGNLLRHIKL [46F_47Y_49N_50I_52G_53A_54P_55F_67L_, Q9UKT9] | 3.87 | 3.54 | 2.43 | 1.04
FICNICGAPFTQKGNLLRHIKL [46F_47I_49N_50I_52G_53A_54P_55F_67L_, Q9UKT9] | 1.31 | 3.43 | 2.32 | 2.76
FECNICGAPFTQKGNLLRHIKL [46F_47E_49N_50I_52G_53A_54P_55F_67L_, Q9UKT9] | 0.92 | -1.22 | 0.793 | 1.96
FLCNICGAPFTQKGNLLRHIKL [46F_47L_49N_50I_52G_53A_54P_55F_67L_, Q9UKT9] | 1.46 | 1.8 | 2.1 | 2.49
FRCNICGAPFTQKGNLLRHIKL [46F_47R_49N_50I_52G_53A_54P_55F_67L_, Q9UKT9] | 2.88 | 3.49 | 3.05 | 3.38
FNCNICGAPFTQKGNLLRHIKL [46F_47N_49N_50I_52G_53A_54P_55F_67L_, Q9UKT9] | 3.04 | 1.9 | 0.574 | 0.97
